Screening results (PubChem)
ATG4B inh = inhibitors of human ATG4B cysteine protease | Q9Y4P1 | ATG4B cleavage of LC3-PLA2, NBD-HPC fluorescence, 1 h | inhibition, % at 8.33 µM | hit rate 0.51% among 340,000; in the data active = inhibition above about 40%
SKKanGAS inh = inhibitors of SKKanGAS S. pyogenes growth in kanamycin (SK-promoter or general growth effect); inhibition, % at 7.5 µM; AID 1662; hit rate 1.3% among 300,000; BacTiter-Glo, 6 h;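 active = mean replicate score, as percent of positive control median, at least 50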;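 note: strain carries kanamycin resistance gene driven by streptokinase promoter and grows in 40 µg/ml kanamycin; loss of luminescence reflects streptokinase promoter inhibition or plain growth inhibition; 0% = median of DMSO wells and 100% = positive control at its reference dose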
tim23-1 inh = inhibits growth of tim23-1 mutant yeast | AID 463212 | S. cerevisiae tim23-1 growth, BacTiter-Glo luminescence, 24 h | hit rate 1.3% among 330,000 | inhibition, % at 20 µM;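 active = growth inhibition of the mutant yeast at or above 50%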;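 note: temperature-sensitive mutant grown at 25 °C; plate controls were DMSO-treated mutant yeast for no effect and medium wells lacking yeast for full effect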
tim10-1 inh = growth inhibitors of tim10-1 mutant yeast; inhibition, % at 20 µM; hit rate 2.2% among 330,000; S. cerevisiae tim10-1 ts strain growth, BacTiter-Glo, 24 h;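 active = inhibition of at least 40%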;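 note: mutant grown at 25 °C; 0% = DMSO wells with yeast and 100% = wells holding no yeast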
PfHsp90 yeast 2 = inhibits growth of yeast expressing Plasmodium falciparum Hsp90; S. cerevisiae expressing PfHsp90, BacTiter-Glo ATP, 48 h; yeast lacking PDR1 and PDR3 efflux regulators; inhibition, % at 9.4 µM; hit rate 0.32% among 310,000;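 active = every replicate shows inhibition above about 80%, whatever the replicate mean, limit read from the data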;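 note: 0% = DMSO neutral controls and 100% = 20 µM radicicol positive controls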
TIM10 inh = growth inhibitors of TIM10 yeast strain; S. cerevisiae TIM10 strain growth, BacTiter-Glo luminescence, 24 h; inhibition, % at 10 µM; hit rate 1.4% among 330,000; AID 463195;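 active = inhibition of 40% or more at the single tested concentration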;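 note: wild-type TIM10 isogenic control strain grown at permissive 25 °C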
ATG4B confirm = confirmation of human ATG4B inhibitors; ATG4B protease fluorescent substrate cleavage assay; inhibition, % at 8.33 µM; hit rate 92% among 320; shares compounds with ATG4B inh; in the data active = inhibition above about 39%
PLA2 ctr = inhibits human PLA2, flagging false ATG4B inhibitors | hit rate 66% among 1,600 | shares compounds with ATG4B inh | purified PLA2, NBD-C6-HPC fluorescence, 45 min | AID 588402 | inhibition, % at 8.33 µM; in the data active = inhibition above about 50%
Target sequence (P04054 whole entry, looked up): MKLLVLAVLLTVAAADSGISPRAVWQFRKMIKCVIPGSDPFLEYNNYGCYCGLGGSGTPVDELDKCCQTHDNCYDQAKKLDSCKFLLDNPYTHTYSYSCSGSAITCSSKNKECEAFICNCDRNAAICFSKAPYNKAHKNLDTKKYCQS
* hit, by the source's call; x = no result given. Rows were chosen to be rich in hits. Some 4.7% of all compounds tested hit in one or more screens of this group.

SMILES	ATG4B inh	SKKanGAS inh	tim23-1 inh	tim10-1 inh	PfHsp90 yeast 2	TIM10 inh	PLA2 ctr	others
COc1ccc(S(=O)(=O)N(Cc2cccs2)C2CCCC2)cc1	50*	5	35	19	-4	7	54*
Cc1ccc(S(=O)(=O)N(C)CCCC(=O)N2CCCCC2)cc1	2	1	-3	-3	1	-8	x
O=C(CCC(=O)N1CCN(c2ccc(F)cc2)CC1)c1ccc(Cl)cc1	1	0	15	10	-5	25	x
Cc1c(CCC(=O)O)c(=O)oc2cc3occ(C(C)(C)C)c3cc12	44*	2	-1	-9	7	3	61*
O=C(c1cc(-c2ccco2)on1)N1CCc2ccccc2C1	46*	5	18	16	-13	12	58*
Cc1[nH]n(C(N)=S)c(=O)c1N=Nc1cccc(Cl)c1	-1	2	2	-12	-9	8	x
O=C(O)CC/C(=C\c1ccccc1[N+](=O)[O-])c1nc2ccccc2s1	53*	4	25	4	4	4	51*
O=C(COC(=O)c1n[nH]c2ccccc12)NCCc1ccc(Cl)cc1	-12	x	-1	7	11	-4	x
COC(=O)/C(=C1/Oc2ccc(C(C)(C)C)cc2S1)C(F)(F)F	10	-4	6	4	8	-16	x
COc1ccc(C(=O)Nc2ccc3c(c2)C(=O)c2ccccc2C3=O)cc1OC	-2	-1	-2	-7	27	5	x
CCc1nc(N2CCN(C(=O)c3ccccc3)CC2)c(C#N)c2c1COC(C)(C)C2	-1	x	27	22	1	5	x
CCNC(=O)/C(C#N)=C/c1c(N2CCCCCC2)nc2ccccn2c1=O	-1	8	30	18	-12	-6	x
O=C(O)c1ccc(NC2=C/C(=N/S(=O)(=O)c3ccccc3)c3ccccc3C2=O)cc1	43*	x	40	38	-30	14	-9	ATG4B confirm=61*
Cc1ccc(Nc2c(-c3ccccc3O)nc3ncccn23)cc1	-2	14	19	4	9	24	x
c1cncc(-c2nc(NCCCN3CCOCC3)c3c4c(sc3n2)CCC4)c1	40*	-2	32	17	5	12	57*
CCNC(=O)COc1ccc(OCc2ccccc2)cc1	29	-2	4	10	-12	-4	x
Cc1cccc(N2CCN(S(=O)(=O)c3ccc4c(c3)CCN4C(=O)CCC(=O)O)CC2)c1C	41*	x	5	5	-14	20	30
COc1ccc(C=NNc2ccc(S(=O)(=O)Nc3ccccc3C(=O)O)cc2[N+](=O)[O-])c(OC)c1	48*	x	-1	-4	4	16	49
CC(C)c1ccccc1NC(=O)COC(=O)c1c2c(nc3ccccc13)CCN(Cc1ccccc1)C2	46*	7	25	34	-2	24	58*
CC1CC1c1ccc(/C=C(\C#N)C(=O)Nc2ccccc2Cl)o1 (stereo unspecified)	41*	-7	29	32	-7	20	51*
Nc1nn(-c2ccccc2)c(N)c1N=Nc1ccccc1	45*	2	-6	-34	-22	0	42	ATG4B confirm=64*
Cc1cccc(N2C(=O)CN(Cc3ccccc3)C2=S)c1	49*	17	43	21	-4	31	63*
O=C(Oc1c(-c2ccccc2)oc2ccccc2c1=O)c1ccccc1	45*	16	30	21	-43	30	64*
Cc1ccc(-c2nnc(Nc3ccc(CC(N)=O)cc3)c3ccccc23)cc1S(N)(=O)=O	88*	-5	6	0	24	-13	89*
Cc1ccc(C)c(S(=O)(=O)N2CCN(c3nc(CN4CCOCC4)nc4sc(C)c(C)c34)CC2)c1	52*	x	43	24	21	13	69*
Cc1ccccc1CN(C)CC(=O)Nc1ccccc1-c1ccccc1	51*	53*	13	34	8	-15	54*
